Pf growth 96h: Primary qHTS for delayed death inhibitors of the malarial parasite plastid, 96 hour incubation; hit rate 6.9% among 320,000; AID 504834, 2011; P. falciparum luciferase reporter growth, 96 h; Potency, µM (series often up to 28.7 µM), usual class: inhibitors; active = well fitted inhibition curve with a large enough effect; inconclusive = small, poorly fitted or top-dose-only effect, or another doubt; inactive = no such curve, though single readings can be large or run the other way
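Compounds incubated with erythrocytes infected by luciferase-expressing P. falciparum (2% hematocrit, 0.05% parasitemia final) for 96 hours, 37 C in 5% CO2. Growth inhibition scored as decreased luciferase luminescence.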
SARS PLpro yeast: qHTS of Yeast-based Assay for SARS-CoV PLP; Potency, µM (titrated, usually from 32.9 µM), most hits filed as activators; S. cerevisiae expressing SARS-CoV PLpro, growth rescue; hit rate 0.19% among 330,000; AID 485353, 2010; also: nearly all actives have a fitted effect of over 55% in size
CHX counter: Cycloheximide Counterscreen for Small Molecule Inhibitors of Shiga Toxin; cell reporter, cycloheximide protein synthesis inhibition counterscreen; max response, %; hit rate 12% among 300,000; AID 2314, 2010; in the data active = max response mostly above about 13%, no sharp cut-off; inactive = mostly below about 14%; also: read at 38.3 µM for the half of the compounds with a filed dose
Shiga inhibitor: A qHTS for Small Molecule Inhibitors of Shiga Toxin; inhibition, % at 38.7 µM; AID 2315, 2010; Vero cells, Shiga toxin protein synthesis inhibition reporter; hit rate 9.2% among 290,000; in the data active = inhibition mostly above about 28%, no sharp cut-off; inactive = mostly below about 43%
NS1 function inh: qHTS Assay for Inhibitors of Influenza NS1 Protein Function; Potency, µM (highest dose often 46.1 µM); hit rate 0.4% among 270,000; also: actives are rising curves; nearly all actives have a fitted effect of over 50% in size
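Compounds were scored for reversing the slow growth caused by influenza A NS1 in S. cerevisiae, measured by optical density at 600 nm. Assay medium contained 2% galactose at pH 6.0; NS1-free yeast of the same strain were the positive control.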
Pf growth 48h: Primary qHTS for delayed death inhibitors of the malarial parasite plastid, 48 hour incubation; hit rate 5.9% among 310,000; AID 504832, 2011; P. falciparum luciferase growth in erythrocytes, 48 h; Potency, µM (doses to about 28.7 µM), most hits filed as inhibitors; active = well fitted inhibition curve with a large enough effect; inconclusive = small, poorly fitted or top-dose-only effect, or another doubt; inactive = no such curve, though single readings can be large or run the other way
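Compounds are pin-transferred into medium, infected erythrocytes (2% hematocrit, 0.1% parasitemia final) are added, and plates sit one parasite generation at 37 C in 5% CO2. Detection reagent is then added and luminescence measured.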
Large screens that a line does not name were inactive. Compounds with a hit are over-represented: about 21% of the library has one in this group of screens. Unless noted, calls follow the shape of the full dose curve.

Cc1coc2cc3oc(=O)c(CCC(=O)NCCCn4ccnc4)c(C)c3cc12	Pf growth 96h 10.4µM
Cn1c(=O)cc(Nc2ccccc2)c2c(=O)n(-c3ccccc3)c(=O)n(-c3ccccc3)c21	Pf growth 96h 4.65µM, Pf growth 48h 6.57µM
CC(=O)Nc1ccccc1-c1nc2ccccc2nc1OCC(=O)c1ccc(Cl)cc1	Pf growth 96h inconclusive
CC(=O)Nc1ccccc1OCC(=O)c1cc(C)n(Cc2cccs2)c1C	CHX counter 66.3, Shiga inhibitor 126.7
Fc1ccc(-n2nnc(-c3ccccc3Br)n2)cc1	Pf growth 96h inconclusive, NS1 function inh inconclusive
O=C(c1ccc(Cl)cc1)c1c[nH]c(C(=O)NNc2ccccc2)c1	none
S=C(NCCc1ccccc1)N1CCN(C(=S)NCCc2ccccc2)CC1	none (no result: CHX counter, Shiga inhibitor, NS1 function inh)
COc1ccc(Nc2nnc(-c3ccc(C)cc3)c3ccccc23)cc1C(=O)N1CCCCC1	Pf growth 96h 1.17µM, Pf growth 48h 6.57µM
C#CCOCCOCCOCCNc1nc(N2CCN(C(=O)CCCCCCCCCCNC(=O)Cn3cc(C[C@@H](C)O)nn3)CC2)nc(N2CCN(C(=O)CCCCCCCCCCNC(=O)[C@H](CCCCN)n3cc(CCCC(=O)O)nn3)CC2)n1	Pf growth 96h inconclusive, Pf growth 48h 5.2µM (no result: CHX counter, Shiga inhibitor, NS1 function inh)
COc1ccc(NC(=O)C2CCCN(S(=O)(=O)c3ccc4c(c3)CCCN4C(C)=O)C2)cc1 (stereo unspecified)	Pf growth 48h 12µM
COc1ccc2c(c1)C(=O)CC(c1ccc(OC)c(OC)c1)O2 (stereo unspecified)	Pf growth 96h inconclusive (no result: Shiga inhibitor)
C/C(=N\Nc1ccc(F)cc1)c1ccc(N2CCOCC2)c(F)c1	Pf growth 96h inconclusive, Pf growth 48h inconclusive
O=C(CSc1nncc2ccccc12)N1CCOCC1	CHX counter 17 (no result: Pf growth 96h)
CC1=C(C(=O)OCC2CCCO2)C(c2ccc(C)cc2)C2=C(CC(C)(C)CC2=O)N1 (stereo unspecified)	none
CCOC(=O)C1(c2ccccc2)CCN(CCC(=O)Nc2ccc(F)cc2)CC1	Pf growth 96h 9.3µM, Pf growth 48h 13µM (no result: CHX counter, Shiga inhibitor, NS1 function inh)
Cc1ccc(S(=O)(=O)N2CCOCC2)cc1C(=O)OCC(=O)NC1CCCC1	none (no result: Pf growth 96h, CHX counter, Shiga inhibitor, NS1 function inh, Pf growth 48h)
CCCCN(C)C/C(O)=C(\C#N)c1nc(-c2ccccc2)cs1	Shiga inhibitor 33 (no result: Pf growth 48h)
CCOC(=O)c1sc2ncc([N+](=O)[O-])cc2c1N	none
C[C@@]12CCC=C[C@H]1[C@H](c1ccc(/C=C/c3ccccc3)cc1F)N(Cc1ccccc1)C2=O	Pf growth 96h inconclusive, Pf growth 48h 11.7µM
COc1ccc(-c2cc(C(=O)N3CCC3)c3ccccc3n2)cc1OC	Pf growth 48h inconclusive (no result: CHX counter, Shiga inhibitor, NS1 function inh)
CCN1CCN(c2ccc(S(=O)(=O)N3CCCCC3)cc2NC(=O)c2ccc(F)cc2)CC1	Pf growth 96h 9.3µM, Pf growth 48h inconclusive
CCN(CC)C(=O)c1sc(NC(=O)c2ccc(Br)o2)c(C(=O)OC)c1C	none (no result: Pf growth 48h)
C=CCNC(=O)CN1C(=O)NC(C)(c2ccc(OC)cc2)C1=O (stereo unspecified)	none
CCOC(=O)C(C)Sc1nc(=O)n2cccc(C)c2n1 (stereo unspecified)	none (no result: NS1 function inh)
S=C(Nc1ccc2nsnc2c1)N1CCCC1	CHX counter 46, Shiga inhibitor 89, Pf growth 48h inconclusive
COc1ccc(S(=O)(=O)N2CCOC2CNC(=O)C(=O)NCc2ccco2)cc1OC (stereo unspecified)	none
COc1ccc(C(=O)Nc2ccc(S(=O)(=O)N3CCCC3)cc2)cc1[N+](=O)[O-]	Pf growth 96h inconclusive, Pf growth 48h inconclusive
CCOC(=O)C1=C(COC(=O)/C=C/c2ccc(SC)cc2)NC(=O)NC1C (stereo unspecified)	none (no result: CHX counter, Shiga inhibitor, NS1 function inh)
CS(=O)(=O)Nc1ccc(C(=O)Nc2ccc3c(c2)OCO3)cc1	CHX counter 26, Shiga inhibitor 53 (no result: NS1 function inh)
C/C(=N\NC(=O)c1ccccc1[N+](=O)[O-])c1ccc(Br)s1	none
Fc1ccc(N2CCN(C(c3cccs3)c3nnnn3C3CCCC3)CC2)cc1 (stereo unspecified)	Pf growth 48h 10.4µM
O=C(c1cc(-c2ccncc2)nc2ccccc12)N1CCN(S(=O)(=O)/C=C/c2ccccc2)CC1	Pf growth 96h inconclusive, NS1 function inh inconclusive, Pf growth 48h 1.85µM
O=C(Nc1ccc(-c2csnn2)cc1)C(Cl)(Cl)Cl	Pf growth 96h inconclusive, CHX counter 37, Shiga inhibitor 111, Pf growth 48h inconclusive
C=C1CCC2[C@](C)(CO)C(O)CC[C@]2(C)C1C/C=C1/C(=O)OCC1O (stereo partly specified)	Pf growth 96h 15.1µM, Pf growth 48h inconclusive (no result: SARS PLpro yeast, CHX counter, Shiga inhibitor, NS1 function inh)
CSc1ccccc1C(=O)C1CCCN(C(=O)CCc2cccnc2)C1 (stereo unspecified)	Pf growth 96h inconclusive, CHX counter 24
CCn1cc(C(=O)NCCC(C)C)c(=O)c2cc(F)c(N3CCN(C(=O)c4ccco4)CC3)cc21	Pf growth 96h 2.33µM, Pf growth 48h inconclusive

High-throughput results from PubChem BioAssay.
